Assay results from PubChem BioAssay.

Legend:
[1] = biological target: Tumor necrosis factor receptor superfamily member 10B (Homo sapiens) (UniProt O14763); test: viability loss of caspase-8 NB7 cells with TRAIL – with/without TRAIL, luminescence panel, confirmation (AID 651596); settings: NB7 neuroblastoma + caspase-8, TRAIL sensitization, NB7 Caspase-8, with TRAIL, mean of runs, at 10 µM, stronger effect = higher value
[2] = as above; settings: NB7 neuroblastoma + caspase-8, without TRAIL, NB7 Caspase-8, without TRAIL, mean of runs, at 10 µM

Tumor necrosis factor receptor superfamily member 10B (Homo sapiens), sequence (O14763 whole entry, looked up): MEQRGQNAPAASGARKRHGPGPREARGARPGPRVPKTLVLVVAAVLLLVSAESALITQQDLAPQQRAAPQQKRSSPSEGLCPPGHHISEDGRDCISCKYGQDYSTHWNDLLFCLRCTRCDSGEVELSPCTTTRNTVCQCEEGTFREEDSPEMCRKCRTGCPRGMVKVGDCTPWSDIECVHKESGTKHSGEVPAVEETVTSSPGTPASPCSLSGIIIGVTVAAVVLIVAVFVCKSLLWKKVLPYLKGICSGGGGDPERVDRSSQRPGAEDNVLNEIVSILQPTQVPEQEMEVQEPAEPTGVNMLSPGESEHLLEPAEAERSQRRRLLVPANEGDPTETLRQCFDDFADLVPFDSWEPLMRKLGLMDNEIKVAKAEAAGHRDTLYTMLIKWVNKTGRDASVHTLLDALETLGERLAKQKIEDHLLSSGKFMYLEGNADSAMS

| Structure (SMILES) | activity [1] | activity [2] |
| --- | --- | --- |
| Cc1nc2cc(NC(=O)Nc3nccs3)ccc2n1C | 63.5% | 60.8% |
| FC(F)(F)c1cc(Cl)c2nc(-c3ccccc3)cn2c1 | 65% | 76.1% |
| COc1ccc(C(=O)Nc2ccc3ccccc3c2)cc1 | 76.8% | 74.5% |
| Cc1ccc2nc(-c3ccc(NC(=O)CCN4C(=O)c5ccccc5C4=O)cc3)sc2c1 | 73.7% | 63.9% |
| COc1cc2nc(CN(C)Cc3ccc(C(C)(C)C)cc3)[nH]c(=O)c2cc1OC | 70.5% | 68% |
| Cc1ccc2c(c1)sc(=NC(=O)c1cccs1)n2C | 91.1% | 90.7% |
| CCc1sc(C(=O)N2CCc3ccccc32)cc1C | 46.1% | 44.7% |
| CCOc1ccccc1CNC(=O)C1CCN(c2nnc(C)c3c(C)n(-c4ccc(C)cc4)nc23)CC1 | 48.9% | 63.5% |
| CCc1nn2cc(-c3ccccc3)nc2s1 | 79.7% | 78.6% |
| O=C(NCCN1C(=O)S/C(=C\c2ccc(Cl)c([N+](=O)[O-])c2)C1=O)C1=COCCO1 | 63.1% | 72.9% |
| C=CCNc1ncnc2c1ncn2C1OC(CO)C(O)C1O (stereo not given) | 46.8% | 60.6% |
| C=CCn1c(C)cc(C(=O)CN2C(=O)c3ccccc3C2=O)c1C | 60.2% | 57.3% |
| Cc1ccc(C(=O)/C=C/Nc2ccccn2)cc1 | 86.9% | 79.8% |
| CN(C)c1ccc(-c2nc3ccccn3c2/N=C/c2ccc(Br)cc2)cc1 | 69.3% | 47% |
| COc1ccc(OC)c(NC(=O)c2cc(-c3cc(Cl)ccc3O)n[nH]2)c1 | 33.7% | 34.1% |
| CCCCOc1ccc(-c2nc(=S)[nH][nH]2)cc1 | 67.1% | 66.6% |
| N/C(Cc1ccc(Cl)cc1)=N\OC(=O)c1cccc2ccccc12 | 99% | 97.5% |
| CC(=O)Nc1cc(-c2cccc(C(=O)NCCN(C)C)c2)cn2c(-c3cccc(C(F)(F)F)c3)cnc12 | 65.3% | 89.8% |
| C/C(=N\Nc1cccc2cccnc12)c1ccccn1 | 69.8% | 59.6% |
| O=S(=O)(c1ccccc1)c1nnn2c1nc(NC1CCN(Cc3ccccc3)CC1)c1ccccc12 | 97.9% | 48.9% |
| O=C1C(=Cc2ccc(F)cc2)CCc2ccccc21 | 82.8% | 76.7% |
| COc1ccc(C=C2CCc3ccccc3C2=O)cc1 | 90.9% | 91.4% |
| CCc1ccc(NC(=O)c2nc(S(=O)(=O)Cc3ccccc3)ncc2Cl)cc1 | 51.2% | 86.6% |
| CCCC(=O)Nc1ccc(-c2csc(N/N=C\c3ccncc3)n2)cc1 | 61.5% | 65.6% |
| CCC(C)c1ccc(NC(=O)c2ccco2)cc1 (stereo not given) | 81.5% | 82.8% |

| Structure (SMILES) | activity [1] | activity [2] |
| --- | --- | --- |
| C=CCOn1c(C)c(C(C)=O)c2c3no[n+]([O-])c3ccc21 | 53.5% | 64.2% |
| CN(C)c1ccc(C(=O)Nc2nc3c(s2)CCCC3)cc1 | 51.9% | 48.6% |
| C#Cc1ccccc1OCCCN1CCC(C(O)(c2ccccc2)c2ccccc2)CC1 | 97.2% | 94.2% |
| CCn1nnc(NC(=O)c2ccc(C(C)(C)C)cc2)n1 | 69.1% | 75.2% |
| C=CCOC(=O)c1sc(NC(=O)c2ccco2)nc1C | 39.1% | 40.2% |
| Brc1ccc(-c2cn3ccccc3n2)s1 | 52.6% | 38.7% |
| Cc1ccc(OCc2nc(-c3ccccn3)no2)c(Br)c1 | 59.6% | 56.6% |
| CSc1nnc(NC(=O)c2nc(S(=O)(=O)Cc3ccccc3F)ncc2Cl)s1 | 80.3% | 58.1% |
| COc1cc2ccccc2cc1C(=O)Nc1sc2c(c1C(N)=O)CCN(C(C)C)C2 | 79.4% | 98.2% |
| Cc1nn(-c2ccccc2Cl)c(Cl)c1/C=N/Nc1cccc(C(=O)O)c1 | 68.9% | 62.9% |
| CC(C)(C)c1ccc(-c2nnc(N)s2)cc1 | 64.7% | 66.7% |
| C/C(=N\NC(=O)c1ccc2c(c1)OCO2)c1ccco1 | 53.5% | 57.3% |
| Cc1ccccc1-c1nnc(SCC(=O)Nc2cccnc2Cl)o1 | 68.8% | 61% |
| c1ccc(-c2ccc(-c3cn4c(n3)CCC4)cc2)cc1 | 62.8% | 67.6% |
| O=C(COc1cc(F)ccc1[N+](=O)[O-])Nc1cc(S(=O)(=O)N2CCCC2)ccc1Cl | 26.4% | 2.77% |
| COc1ccc(C(=O)c2c[nH]c3ccccc23)cc1 | 45.4% | 26.6% |
| c1ccc(CNc2nc(NCC3CC3)nc3cc(-c4ccccc4)sc23)cc1 | 15.9% | 16.7% |
| Cc1ccnc(NC(=O)c2ccc3c(c2)OCO3)c1 | 82.5% | 82.9% |
| O=C(Nc1nsc(-c2ccccc2)n1)c1cccs1 | 56.6% | 56% |
| CC(=O)c1sc(NC(=O)c2ccc(C(C)(C)C)cc2)nc1C | 30.1% | 35.9% |
| CCC(OC(=O)c1ccc(S(C)(=O)=O)c([N+](=O)[O-])c1)C(=O)NC1C2CC3CC(C2)CC1C3 (stereo not given) | 79.5% | 97.7% |
| CCc1nc(N)nc(N)c1-c1ccc(NCCN)c([N+](=O)[O-])c1 | 80.7% | 81.5% |
| CN(C)c1ccc(/C=N/NC(=O)c2ccco2)cc1 | 50.2% | 31.4% |
| COc1ccc2nc(-c3cccc(N)c3)[nH]c2c1 | 55.8% | 41.4% |
| CCc1ccc(-c2ccc(SCC(=O)NCC3CCCO3)nn2)cc1 (stereo not given) | 52.9% | 62.2% |
